# According to article PMC7819943, “Rice protein-binding microarrays: a tool to detect cis-acting elements near promoter regions in rice”:
# Over roughly 39,000 sequences, “fluorescence intensity (a.u.)” has its median near 4,300; the highest 2% begin near 39,000. The full list was thinned out, with the highest values kept by preference.
# Target: T1, OsSMF1 (Oryza sativa, UniProt Q6ZLB0 1-436)
# T1 sequence: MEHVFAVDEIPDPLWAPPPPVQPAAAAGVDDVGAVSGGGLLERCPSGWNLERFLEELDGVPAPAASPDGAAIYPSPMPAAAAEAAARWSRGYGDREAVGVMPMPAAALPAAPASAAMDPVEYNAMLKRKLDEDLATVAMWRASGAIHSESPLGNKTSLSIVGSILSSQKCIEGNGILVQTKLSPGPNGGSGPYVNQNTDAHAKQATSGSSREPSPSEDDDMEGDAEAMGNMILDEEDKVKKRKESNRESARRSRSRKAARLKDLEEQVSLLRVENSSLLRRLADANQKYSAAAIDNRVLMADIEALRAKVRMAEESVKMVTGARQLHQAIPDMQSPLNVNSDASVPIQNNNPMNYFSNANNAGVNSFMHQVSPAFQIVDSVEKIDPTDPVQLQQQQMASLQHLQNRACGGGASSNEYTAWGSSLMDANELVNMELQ
# Assay: protein-binding microarray (RPBM); PBS, 2% BSA, 51.3 ng/ul salmon testes DNA, 50 uM zinc acetate, 200 nM TF, 25 C, 1 h; high values mean tight binding
# Conditions: protein: recombinant; tags: N-terminal polyhistidine and DsRed monomer fusion (pET32a); chain copies: 2; label: CyDye5-dUTP incorporated in the synthesized complementary strand; 3' TTTTT single-stranded linker to array surface; dsDNA, one strand shown
# In short: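 Binding signal here means per-feature fluorescence intensity in arbitrary units. The values were read on an Axon 4000B scanner after a custom Agilent array, double-stranded by primer extension with Cy5-dUTP, was incubated with 200 nM protein at 25 °C for 1 h in PBS with 2% BSA, salmon testes DNA and 50 µM zinc acetate, then washed. The proteins were transcription factors with an N-terminal polyhistidine tag and DsRed, expressed in E. coli BL21-CodonPlus and purified on Ni–NTA.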
row,Sequence,binding signal
1,AGCAAACATAATTAACATATATATAATAAAGCTCAAAGAGCGGAGTCACCTAGTGCAG,3780 fluorescence intensity (a.u.)
2,GTGTGGTTTTGCTGATGTGGCGCTGACGTGGCGATATTGACGGAGTCACCTAGTGCAG,48500 fluorescence intensity (a.u.)
3,AGTGCCACTTAAGCGCCACATCAACGCCACATGGAAAGAACGGAGTCACCTAGTGCAG,4210 fluorescence intensity (a.u.)
4,CGGTCGGTCCATCGCCCTCCGTCCCCATCCCCACCGTCACCGGAGTCACCTAGTGCAG,41900 fluorescence intensity (a.u.)
5,ACACGTGGGACCCACGTGGGTCCCATGCTGACTCAGCTGCCGGAGTCACCTAGTGCAG,28100 fluorescence intensity (a.u.)
6,TTCCTCCATCTTGACGTGGGACCCACCTGGAGATTCATCTCGGAGTCACCTAGTGCAG,4710 fluorescence intensity (a.u.)
7,TAGATCAATGATGTTGCATGCAACTCACGCGACACATGGTCGGAGTCACCTAGTGCAG,40000 fluorescence intensity (a.u.)
8,ATGAAATGGACCTCAAGATCGAGTCATGACAAGACAACGGCGGAGTCACCTAGTGCAG,4150 fluorescence intensity (a.u.)
9,CCGTTAGCCTCCAACGATCCAAACCGCCTCGTCATAAATACGGAGTCACCTAGTGCAG,3460 fluorescence intensity (a.u.)
10,GTCATATTTATTTGGATGATGTGGCATGTTCTGGTGGTGACGGAGTCACCTAGTGCAG,15700 fluorescence intensity (a.u.)
11,TCCATGTATATTACATCATGGGGTTATGTAACATCACTGACGGAGTCACCTAGTGCAG,8280 fluorescence intensity (a.u.)
12,AGTTGGCGTGGATGGCCACGATTCTGGACCCGGGGTTGCCCGGAGTCACCTAGTGCAG,3600 fluorescence intensity (a.u.)
13,GTGGCGCGCGCGCGCACGCACGCTGGGCGACACGCCACGCCGGAGTCACCTAGTGCAG,4530 fluorescence intensity (a.u.)
14,TTGTCCGATGTGGCAGTTGAGTCAGCATGAGACCCACGTACGGAGTCACCTAGTGCAG,14200 fluorescence intensity (a.u.)
15,GTTGAATTCTGTGCGTGTAAGCAGACCTGCATTGCCGTCGCGGAGTCACCTAGTGCAG,3170 fluorescence intensity (a.u.)
16,TCAAGTCATGAATTCTCCTATTTCAAGTCACTTCAGAAGTCGGAGTCACCTAGTGCAG,3330 fluorescence intensity (a.u.)
17,CAGTTAACCACCTAACTGATCAAACTCATTCATGTCACTCCGGAGTCACCTAGTGCAG,5110 fluorescence intensity (a.u.)
18,AGGGCGCTTTTGGCTGACATGGCGCCTACGTGGCTTGTTTCGGAGTCACCTAGTGCAG,28100 fluorescence intensity (a.u.)
19,GCCAATGCCATGTCCTCTGCGGCCTGCTTGCTGGTGAACTCGGAGTCACCTAGTGCAG,46600 fluorescence intensity (a.u.)
20,CGGGAGAGAAGCCCACGTCACTCCCATAAATGGATGTGGACGGAGTCACCTAGTGCAG,9320 fluorescence intensity (a.u.)
21,ACCACACCTTGTCAAAACTTCAGTAACAGCAGAAGTTACACGGAGTCACCTAGTGCAG,3140 fluorescence intensity (a.u.)
22,AAGTCAGGGTGTCCACGTCATCACCCTCCCTCTTTCTCCTCGGAGTCACCTAGTGCAG,55700 fluorescence intensity (a.u.)
23,CAAACCCTAGCTCATATGGTTGTAGTCTTAGCTACTATCACGGAGTCACCTAGTGCAG,50500 fluorescence intensity (a.u.)
24,TTAAATGAATCATTTTGTTCCTATTTCTAAAATAAACTATCGGAGTCACCTAGTGCAG,3380 fluorescence intensity (a.u.)
25,AGTTCAAGAAAACTTTATATTCAAACAAGAAAATTGGGGCCGGAGTCACCTAGTGCAG,40900 fluorescence intensity (a.u.)
26,AAATGTAGTTGTAAAATCCACAAAATAGTCTAGTCAGAAGCGGAGTCACCTAGTGCAG,3340 fluorescence intensity (a.u.)
27,AGAAGAGAATGGAGTGGAGCTGACATGTGGGCTCCACCATCGGAGTCACCTAGTGCAG,3950 fluorescence intensity (a.u.)
28,GCGCCGCCAGCCGCTACAGGTCAGCGGCAACAGCAGGTTCCGGAGTCACCTAGTGCAG,29200 fluorescence intensity (a.u.)

row,Sequence,binding signal
1,TTCGTCCGTGCGTGCGTGCGTGCGCGACTCGCTCTCACACCGGAGTCACCTAGTGCAG,10700 fluorescence intensity (a.u.)
2,TCCAAGAAAGAAAGGAGAATTATCCGGCAGTTTCAGAGGTCGGAGTCACCTAGTGCAG,22200 fluorescence intensity (a.u.)
3,CGTCGTGCTCGTCGACGTCGTGCACTCCGTCGCCATCGTGCGGAGTCACCTAGTGCAG,3220 fluorescence intensity (a.u.)
4,CTGAATTTAGACACCTCAGCGCCACGTCAACTGGCGCTGACGGAGTCACCTAGTGCAG,18400 fluorescence intensity (a.u.)
5,CGTCTCATTCTCTCTCCACATTTCCTTTTGATCCCTTCTCCGGAGTCACCTAGTGCAG,24300 fluorescence intensity (a.u.)
6,TAAGGCAAAAGCCAAAATTCAAATATAGTTAAAATTAAAGCGGAGTCACCTAGTGCAG,7150 fluorescence intensity (a.u.)
7,TCCTCCTTCCTTCCACCTCACCCCAACCCCAACCCCAACCCGGAGTCACCTAGTGCAG,4080 fluorescence intensity (a.u.)
8,GATGGGCTTGTGCTGACATCATCTATACGTGCTTTGCTCCCGGAGTCACCTAGTGCAG,14500 fluorescence intensity (a.u.)
9,TCTGAGTTACTTCCAAGTTGACTAGTTACCTCTTACTACCCGGAGTCACCTAGTGCAG,3260 fluorescence intensity (a.u.)
10,AATCAGATGATCGGTGCTGCAGCCATCATTGAAGCCTGTGCGGAGTCACCTAGTGCAG,3400 fluorescence intensity (a.u.)
11,TCCAGCTCTGAATTTCACTCTGCATGCATAAGTTGCAGGACGGAGTCACCTAGTGCAG,48100 fluorescence intensity (a.u.)
12,TCGCCGGGCTTCTCTACGAGTACCTCGTCATCCCGTCCACCGGAGTCACCTAGTGCAG,5700 fluorescence intensity (a.u.)
13,AAAGCCGCACACGTGTTTCCCGCGACCGCGCCACGTCACCCGGAGTCACCTAGTGCAG,46700 fluorescence intensity (a.u.)
14,ATAAATACCGCGATAACCTCCTTAAATTCAAATAAATTTACGGAGTCACCTAGTGCAG,54800 fluorescence intensity (a.u.)
15,TATATAACCTAAAATGGAGGAAGTAGGAAATATGTAATTCCGGAGTCACCTAGTGCAG,4630 fluorescence intensity (a.u.)
16,CCATGTTCCCAACCCCTCTCCCTCATTTTCCACGCGTATGCGGAGTCACCTAGTGCAG,3650 fluorescence intensity (a.u.)
17,TAGGATTCAGCTCCTTCCTATTAGGGGTTCACCCGCGAGTCGGAGTCACCTAGTGCAG,13800 fluorescence intensity (a.u.)
18,TCTGATATGGCATTGACGTGACACTTACGTGGCAATTCGACGGAGTCACCTAGTGCAG,12500 fluorescence intensity (a.u.)
19,AAACCCGGAGAGAGTGGTGTTCGTGGACGTCACCCCATTTCGGAGTCACCTAGTGCAG,4440 fluorescence intensity (a.u.)
20,CCGTCGCCGCCAAGCATCGAGCCGCCGGCCACAGCAGCCGCGGAGTCACCTAGTGCAG,42100 fluorescence intensity (a.u.)
21,CATATATGCCCATCACCCCAATAAGAGTTCCGAATTAGATCGGAGTCACCTAGTGCAG,3560 fluorescence intensity (a.u.)
22,CCGGAGCCAGTAGTAGCGTTGAGTCGTTGTCGCGAGATGGCGGAGTCACCTAGTGCAG,3260 fluorescence intensity (a.u.)
23,CGCTGTGGTGTGCAGCGGCGGTGCCACGTCCCTATTTAAACGGAGTCACCTAGTGCAG,10900 fluorescence intensity (a.u.)
24,GTTATCGTCATTACGTCAATACGTGTTTTCGAAAATAATTCGGAGTCACCTAGTGCAG,4860 fluorescence intensity (a.u.)
25,CGGAGAGGGAGAAGGAGAGGAGAGGGGCTGATAGGTGGGGCGGAGTCACCTAGTGCAG,3520 fluorescence intensity (a.u.)
26,AAAATAATTAAAATAGTACGAGTAGATTCACACAAGATCTCGGAGTCACCTAGTGCAG,39900 fluorescence intensity (a.u.)
27,ACATGCAAAGATGCCACATCATCATCCACTATCACTAATTCGGAGTCACCTAGTGCAG,17600 fluorescence intensity (a.u.)
